Source: PubChem BioAssay
Shown are actives, neighbours in structure and some others; about 2.7% of the full set was active somewhere.
SENP8 block-1: SENP8 protease inhibition. purified SENP8, Z-RLRGG-aminoluciferin cleavage, luminescence. Q96LD8. inhibition, % at 10 µM. actives 1.2% (n = 330,000); in the data active = inhibition above about 50%
HSP90 refold inh: blocks HSP90-mediated luciferase refolding in reticulocyte lysate | Rabbit reticulocyte lysate, luciferase refolding luminescence, 3 h | inhibition, % at 5.6 µM | actives 0.91% (n = 290,000) | AID 1789;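 active = inhibition above the screen-wide mean plus 3 SD, computed separately per campaign, cut at about 16% in these data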;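 also: 0% = DMSO wells and 100% = 60 µM geldanamycin wells; inhibitors lower the luminescence because luciferase stays unfolded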
SENP6 block: inhibitors of human SENP6 protease; inhibition, % at 10 µM; AID 2599; Recombinant SENP6 catalytic domain, aminoluciferin luminescence; actives 1.8% (n = 330,000); Q9GZR1;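 active = inhibition above about 50% at the single tested dose, limit read from the data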;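 also: plate controls were DMSO wells with enzyme for no effect and DMSO wells lacking enzyme for full effect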
SENP7 inh: inhibitors of human SENP7 protease | Q9BQF6 | recombinant SENP7, Z-RLRGG-aminoluciferin luminescence, 40 min | inhibition, % at 5 µM | actives 1.5% (n = 330,000) | AID 434973;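 active = inhibition above about 50% at the single test dose, limit read from the data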;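 also: plate controls were DMSO with enzyme for no effect and no enzyme buffer wells for full effect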
Target sequence (Q9BQF6 706-1050 limits assumed): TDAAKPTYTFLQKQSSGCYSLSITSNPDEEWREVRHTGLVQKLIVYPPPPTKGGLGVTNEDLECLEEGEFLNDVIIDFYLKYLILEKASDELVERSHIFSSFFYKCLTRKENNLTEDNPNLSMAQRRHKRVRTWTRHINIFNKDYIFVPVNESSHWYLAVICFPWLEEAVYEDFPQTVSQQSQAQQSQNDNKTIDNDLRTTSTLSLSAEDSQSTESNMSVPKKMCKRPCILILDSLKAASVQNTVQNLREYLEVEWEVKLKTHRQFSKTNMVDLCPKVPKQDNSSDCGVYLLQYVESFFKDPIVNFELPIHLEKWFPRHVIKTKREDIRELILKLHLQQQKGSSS
SENP8 block-2: blocks human SENP8 cleavage of Nedd8 substrate; recombinant SENP8, Nedd8 substrate fluorescence; inhibition, % at 20 µM; actives 0.64% (n = 360,000); AID 602440; in the data active = inhibition mostly above about 40%, no sharp cut-off; inactive = mostly below about 27%
SENP8 conf-1: confirmation of human SENP8 protease inhibitors. shares compounds with SENP7 inh. Recombinant SENP8, Z-RLRGG-aminoluciferin luminescence, 60 min. inhibition, % at 12.5 µM. actives 40% (n = 6,200). AID 488912;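 active = mean inhibition across replicates above about 50%, limit read from the data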
SENP6 conf: human SENP6 inhibition, confirmed; inhibition, % at 12.5 µM; shares compounds with SENP7 inh; AID 488915; recombinant SENP6, Z-RLRGG-aminoluciferin luminescence; actives 58% (n = 6,200)
SENP7 conf: confirmation of human SENP7 protease inhibitors. AID 488917. recombinant SENP7, Z-RLRGG-aminoluciferin luminescence, 40 min. inhibition, % at 12.5 µM. actives 69% (n = 6,200). shares compounds with SENP7 inh
Casp3 SENP sel: caspase-3 inhibition (SENP selectivity assay); shares compounds with SENP7 inh; purified caspase-3, Z-DEVD-aminoluciferin luminescence, 60 min; inhibition, % at 12.5 µM; actives 60% (n = 6,200);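 active = mean inhibition above about 50%, limit read from the data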;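 also: plate controls were enzyme with DMSO for no effect and wells without caspase-3 for full effect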
Target sequence (P42574 28-227 limits assumed): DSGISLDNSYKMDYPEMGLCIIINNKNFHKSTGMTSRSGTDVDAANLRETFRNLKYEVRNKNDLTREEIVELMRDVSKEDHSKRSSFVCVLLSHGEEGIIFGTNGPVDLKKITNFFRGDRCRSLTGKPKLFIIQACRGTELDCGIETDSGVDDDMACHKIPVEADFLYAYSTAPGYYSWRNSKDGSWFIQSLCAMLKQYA
Luc interf: interferes with luciferase luminescence in SENP counter-screen | shares compounds with SENP7 inh | Pre-incubated SENP8/Z-RLRGG-aminoluciferin, luciferase luminescence interference | inhibition, % at 12.5 µM | actives 39% (n = 6,200);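 active = mean inhibition above about 50% when retested at one dose, limit read from the data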;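 also: plate controls were DMSO wells with completed reaction for no effect and substrate without enzyme for full effect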
SENP8 conf-2: confirmation of human SENP8 protease inhibitors | shares compounds with SENP8 block-2 | purified SENP8, Nedd8-AMC/pro-Nedd8 cleavage fluorescence, 30 min | inhibition, % at 25 µM | actives 15% (n = 1,400) | AID 624319; in the data active = inhibition mostly above about 39%, no sharp cut-off; inactive = mostly below about 34%
Active calls of the source: *; x = no result given.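 The calls were made as follows, unless noted: active = mean inhibition above about 50% in the one-dose retest (limit read from the data); inactive = the rest.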

SMILES	SENP8 block-1	HSP90 refold inh	SENP6 block	SENP7 inh	SENP8 block-2	SENP8 conf-1	SENP6 conf	SENP7 conf	Casp3 SENP sel	Luc interf	others
N#Cc1cc2cc3c(cc2nc1SCC(=O)N1CCCC1)OCCO3	-1	2	-17	0	-144	x	x	x	x	x
Oc1ccc(N=Cc2ccc(OCc3ccccc3)cc2)cc1	57*	0	91*	43	66*	-3	57*	68*	50	7	SENP8 conf-2=-9
O=C(/C=C/c1ccccc1Cl)NCc1cccs1	-6	7	-2	5	18	x	x	x	x	x
Oc1[nH]c2ccccc2c1N=Nc1ccccc1	73*	1	88*	80*	50*	40	73*	94*	62*	7
CC1C2(C)OCC(C#N)(C(=N)O2)C1(C#N)C#N (configuration not stated)	-8	3	-2	-1	x	x	x	x	x	x
Cc1ccc(NC(=S)N/N=C/c2c(Cl)cccc2Cl)c(C)c1	0	2	3	10	29	x	x	x	x	x
O=c1ccc(NS(=O)(=O)c2ccccc2Cl)cn1Cc1ccc(Cl)c(Cl)c1	10	-2	21	10	39*	x	x	x	x	x	SENP8 conf-2=-7
COc1ccc(NC(=O)CSc2nc3c(c(-c4cccs4)c2C#N)CN(C)CC3)cc1OC	40	7	68*	23	52*	-1	2	5	4	0	SENP8 conf-2=1
COc1cc(/C=N\NC(C)=O)ccc1OC/C=C/c1ccccc1	-2	3	-13	8	-29	x	x	x	x	x
COc1ccccc1N1C(C)=CC(=C(C#N)c2nc3ccccc3s2)C=C1C	3	-1	61*	4	67*	16	21	17	10	7	SENP8 conf-2=41
CCN1CCN(C(=O)c2ccccc2Nc2ccc(SC(F)F)cc2)CC1	10	-1	-8	-1	-2	x	x	x	x	x
CCOC(=O)C(Oc1ccc(=O)n(-c2ccccc2)n1)C(C)=O (configuration not stated)	-5	-1	-22	84*	10	7	10	7	4	2
O=C1C(=Cc2ccccn2)CCc2ccccc21	x	x	x	x	4	x	x	x	x	x
NC(=O)COc1ccccc1C(=O)O	-5	-1	12	-7	10	x	x	x	x	x
CCn1c(O)c(N=Nc2ccc3ccccc3n2)c2ccccc21	94*	1	95*	97*	39	18	23	98*	30	6
Cc1ccc(S(=O)(=O)c2cc3ccccc3oc2=Nc2ccc3c(c2)OCO3)cc1	4	3	-19	-3	15	x	x	x	x	x
O=C(NC1CCCCC1)C(c1ccco1)N(CCc1ccccc1)C(=O)C(F)(F)F (configuration not stated)	2	-1	-11	0	45*	x	x	x	x	x	SENP8 conf-2=20
O=C1Cc2ccccc2C(=O)N1OCc1ccc(Cl)cc1	28	4	71*	52*	92*	12	28	17	15	4	SENP8 conf-2=64*
O=C1Nc2ccc(NS(=O)(=O)c3cccs3)c3cccc1c23	3	3	1	-14	-32	x	x	x	x	x
Cc1ccc2oc(-c3cccc(NC(=S)NC(=O)c4cccs4)c3)nc2c1	6	3	45	11	-230	x	x	x	x	x
N#CC1=C2SCN(Cc3ccccc3)CN2C(=O)CC1c1cccs1 (configuration not stated)	71*	1	74*	40	69*	-26	5	-3	-5	-4	SENP8 conf-2=9
FC(F)Oc1ccccc1NC(=S)NCc1ccco1	8	-4	6	7	12	x	x	x	x	x
Cc1ccc(C)c(N/C=C(\C#N)c2nc3ccccc3o2)c1	-5	4	2	-5	4	x	x	x	x	x
Cc1ccccc1-c1cnn(-c2cccc([N+](=O)[O-])c2)c1N	15	-1	-4	3	11	x	x	x	x	x
O=[N+]([O-])c1cc([N+](=O)[O-])c2nonc2c1Nc1ccc(O)cc1	-1	0	58*	18	79*	-4	2	-5	4	21	SENP8 conf-2=22
SMILES	SENP8 block-1	HSP90 refold inh	SENP6 block	SENP7 inh	SENP8 block-2	SENP8 conf-1	SENP6 conf	SENP7 conf	Casp3 SENP sel	Luc interf	others
CC(C)C(=O)Nc1ccc2nn(-c3ccccc3)nc2c1	1	7	15	51*	-459	42	40	71*	32	7
N/C(=N/OCC(=O)Nc1cccc2ccccc12)c1nonc1N	-7	1	-8	7	3	x	x	x	x	x
Cn1c(=NC(=O)c2ccco2)sc2ccccc21	46	10	67*	52*	-387	54*	56*	84*	79*	27
Cc1onc(-c2ccccc2Cl)c1-c1nc(-c2ccncc2)no1	-1	-5	-12	1	12	x	x	x	x	x
COc1ccc(OCc2cc(C(=O)NC(C)Cc3ccccn3)no2)c(Cl)c1 (configuration not stated)	-13	-6	-7	-13	10	x	x	x	x	x
O=C(c1ccccc1-c1nc(-c2ccc(Cl)cc2)no1)N1CCCC1	-2	6	-11	-17	12	x	x	x	x	x
c1cc2c(cc1C1=NNC(=NC3CC3)SC1)OCCO2	96*	76*	97*	97*	7	98*	99*	102*	98*	96*
Cc1cccc(C(=O)NNC(=O)c2ccc(Cl)cc2)c1O	29	-1	55*	31	1	52*	48	77*	71*	62*
COc1cc(CNCCSc2nnnn2C)cc(Br)c1OCc1ccc(F)cc1	0	6	-19	5	30	x	x	x	x	x
Cc1ccc(/C=N/NC(=O)c2cc(C)oc2C)cc1	74*	1	84*	86*	41*	25	74*	95*	90*	82*	SENP8 conf-2=-2
O=C1c2ccccc2-c2nc3ccccc3nc21	17	-1	51*	38	47*	37	53*	49	64*	16	SENP8 conf-2=89*
CC(=O)Oc1ccc(-c2nc(-c3cccnc3)no2)cc1	98*	-4	96*	100*	14	97*	99*	103*	98*	37
